Source: PubChem BioAssay
BCR signal inh: blocks chronic active B-cell receptor signaling | ABC-DLBCL IkBa-CBG/CBR reporter, luminescence ratio, 4 h | Potency, µM (highest dose often 46.1 µM), for inactives: at the top dose activity change, negative = inhibition, usual class: inhibitors | 340,000 tested, 0.05% active | AID 493014; active = well fitted inhibition curve with a large enough effect in the signal ratio, with a control signal flat, not every such curve was filed as active; inconclusive = small, poorly fitted or top-dose-only effect, or effect the other way, or a change in a side signal; the % refers to the signal ratio;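 note: potency is the fitted concentration of half-maximal effect; plate controls were basal doxycycline-induced cells for no effect and cells given 10 µM MG132 for full effect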
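Doxycycline induced both beetle luciferases in TMD8 lymphoma cells; IKK-driven degradation limits the IkappaBalpha-fused green signal, while red luminescence normalises for cell number and nonspecific effects. Compounds tested up to 46 uM, 4 hrs.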
IL-2 act: IL-2 activation; 360,000 tested, 0.065% active; IL-2 activation reporter assay, cell-based qHTS; stimulated with anti-CD3/CD4/CD28 beads; in transgenic mouse T cells; activation, % (series mostly up to about 46 µM); in the data active = activation above about 50%; inconclusive = mostly about 30% to 49%; note: 0% is about no effect
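First, unstimulated transgenic mouse T cells were exposed to compound for 60 min. Next, anti-CD3/anti-CD4-coated beads with anti-CD28 were added. Finally, after 18 h at 37 degrees C, EGFP and DsRed were imaged.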
Mito fusion yeast: mitochondrial division inhibition or fusion activation; AID 485298; 320,000 tested, 0.23% active; S. cerevisiae fusion-defective mutant growth rescue, CellTiterGlo 48 h; Potency, µM (titrated, usually from 46.1 µM), without a hit: top-dose growth rescue (activation), most hits filed as activators; note: potency is the fitted concentration of half-maximal effect; % of control where 0% means no effect; nearly all actives have a fitted effect of over 45% in size
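Temperature-sensitive fusion-defective S. cerevisiae (e.g. fzo1-1, mgm1-5) were grown with compound in YPEG medium (3% ethanol, 3% glycerol) for 48 hours at 37C. Growth rescue was measured as viability by CellTiterGlo luminescence after 10 minutes at ambient.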
TCR activator: activators of T cell receptors | primary human leukocytes, anti-CD3, IL-2 HTRF, 48 h | Potency, µM (highest dose often 9.22 µM), without a hit: at the top dose activation of IL-2 secretion, usual class: activators | 330,000 tested, under 10 active; note: % of control where 0% means no effect
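Activity was scored as IL-2 release from primary human leukocytes given only a TCR signal (a-CD3 beads) plus compound for 48 hr. Detection used a two-antibody HTRF format read at 665nm.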
PTHR1 ag: agonists of human PTHR1 parathyroid hormone receptor. Q03431. HEK293 GP2 PTHR1 cells, GloSensor cAMP luminescence, 1 h. Potency, µM (doses to about 115 µM), inactives show top-dose activation, most hits filed as activators. 410,000 tested, 0.075% active. AID 743266; note: potency is the fitted concentration of half-maximal effect; nearly all actives have a fitted effect of over 55% in size
Target sequence (Q03431 whole entry, looked up): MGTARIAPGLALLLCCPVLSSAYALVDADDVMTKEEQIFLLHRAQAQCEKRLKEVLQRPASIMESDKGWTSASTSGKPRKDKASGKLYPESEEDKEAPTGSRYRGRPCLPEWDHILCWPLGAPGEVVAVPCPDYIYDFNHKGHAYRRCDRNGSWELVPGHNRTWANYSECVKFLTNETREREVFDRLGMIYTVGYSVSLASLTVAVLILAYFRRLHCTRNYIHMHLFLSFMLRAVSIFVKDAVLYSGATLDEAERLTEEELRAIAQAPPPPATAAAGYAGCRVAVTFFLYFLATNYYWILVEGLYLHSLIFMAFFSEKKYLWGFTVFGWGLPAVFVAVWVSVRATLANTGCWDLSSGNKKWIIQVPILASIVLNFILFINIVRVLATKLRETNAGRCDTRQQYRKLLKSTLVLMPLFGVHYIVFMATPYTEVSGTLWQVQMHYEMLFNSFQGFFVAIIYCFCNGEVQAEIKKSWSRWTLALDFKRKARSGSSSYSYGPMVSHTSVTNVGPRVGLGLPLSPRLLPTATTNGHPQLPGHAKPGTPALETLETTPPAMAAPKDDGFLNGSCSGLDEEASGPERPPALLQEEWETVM
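HEK-293-derived GP2 cells expressing PTHR1 and a GloSensor cAMP reporter, 3,000/well, plated overnight, given luciferin plus IBMX (each 0.5 mM as added) for 1 h at 37 °C, then compound for 1 h at 37 °C. Luminescence was read after 15 min at room temperature.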
BRCA1 expr act: increases BRCA1 expression; MCF7-BRCA1-FFLuc reporter, luminescence, 48 h; response scale: scaled: vehicle 0%, 10 µM genistein 100%; Potency, µM (series often up to 46.1 µM), for inactives: at the top dose activation, most hits filed as activators; 380,000 tested, 1.1% active; note: potency is the fitted concentration of half-maximal effect; nearly all actives have a fitted effect of over 80% in size
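Activators of BRCA1 expression were detected as increased firefly luciferase luminescence in engineered MCF7 cells after 48 h compound incubation. Signals were scaled to genistein 10 microM as full activation.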
Starred values were filed as active, the others as inactive; i = inactive; u = inconclusive; x = not tested or not shown; [ ] = another dose, or the depositor's remark. In the library only some 1.3% were active in any assay of this set; here they are far more common. Unless noted, calls come from the whole dose curve; as a rule, active = well fitted curve in the direction sought with a large enough effect; inconclusive = small, poorly fitted or top-dose-only effect, or another doubt; inactive = no such curve, though single readings can be large; an effect the other way counts as inactive or inconclusive.

SMILES	BCR signal inh	IL-2 act	Mito fusion yeast	TCR activator	PTHR1 ag	BRCA1 expr act
COc1ccc(CCNC(=O)COc2ccc3c(C)cc(=O)oc3c2)cc1	u	-0.5	x	1.4%[46.1 µM]	i	1.2%
CCc1nnc(NC(=O)CSc2ccc(-c3ccc(-n4cccn4)cc3)nn2)s1	-12.5%	-3.5	-10.1%	-5.0%	-24.2%	10µM*
Cc1nc(SCC(=O)Nc2ccc(OCc3ccccc3)cc2)n[nH]1	-5.0%	0.9	-3.5%	3.7%	-51.5%	73.3%
CCOc1ccc(NC(=O)C2CC3CCC2C3)cc1 (stereo not drawn)	x	0.9	x	1.4%	i	u
O=C(NC1CCCCC1)c1ccc2ccccc2c1	x	-1.1	x	x	-19.6%	3.16µM*
COc1ccc(OC)c(NC(=O)Cn2cnc3ccc(S(=O)(=O)N4CCC(C)CC4)cc3c2=O)c1	x	x	x	x	i	-10.1%
Nc1c(Cl)cc(C2=NCCn3nc4cc(C(F)(F)F)ccc4c32)cc1Cl	-16.3%	-2.4	12.6µM*	-4.9%	-5.5%	-73.4%
CCCCCN1C=CC=C/C1=C\C=C(C#N)C#N	5.7%	-2.5	-2.5%	4.4%	i	0.0%
CCCCCCN1C[C@H](n2cc(C3CC3)nn2)[C@@H](O)C[C@@H]1c1ccc(OC)cc1	x	-3.8	x	x	-10.2%	-8.5%
Cc1ccc(Cl)c2c1NC(=O)C2=O	-0.4%	-2.6	x	8.1%	i	-8.9%
COc1ccccc1OCCn1c(=O)sc2ccccc21	1.7%	-3.2	12.6%	5.7%	i	14.7%
O=C(CSc1nc2ccccc2[nH]1)c1ccccc1F	u	-0.1	-6.5%	4.3%	-16.6%	2µM*
Cc1ccc(/C=N/NC(=O)c2ccccn2)o1	u	-0.2	-1.4%	1.1%[46.1 µM]	i	11.2µM*
Cc1ccc(/C=N/NC(=O)c2ccncc2)o1	3.2%	-2.1	1.0%	-7.3%[46.1 µM]	i	-17.9%
Nc1ncc(S(=O)(=O)c2ccc(Cl)cc2)c(N)n1	-8.0%	-2.6	0.3%	-55.5%	-0.9%	21.0%
CC(C)CNc1ncnc2[nH]ncc12	x	-0.5	x	0.8%	i	-1.9%
O=C(NCCc1ccccc1)c1ccc(Br)o1	1.8%	-0.1	-0.8%	-5.2%	-41.8%	7.08µM*
O=C(Nc1ccccc1F)n1ncc2cc(Cl)ccc21	-9.3%	-1.3	5.62µM*	-10.8%	u	u
COc1cc2c(NC3CCN(C)CC3)nc(N3CCCN(C)CC3)nc2cc1OCCCCCCN(C)C	x	x	x	x	x	-36.8%
O=C(N/N=C/c1cc2c(cc1Br)OCO2)c1ccccn1	u	-0.7	-2.1%	2.8%	-4.0%	7.94µM*
CC(=O)Nc1ccc(C(=O)N/N=C/c2ccc(F)cc2)cc1	-10.0%	1.0	0.4%	-0.5%	-27.7%	21.9%
COC(=O)c1ccc(/C=N/NC(=O)c2cccc(F)c2)cc1	u	-0.7	-4.8%	2.6%	-53.9%[57.5 µM]	10µM*
COc1ccc[n+](CC(=O)c2ccc(F)cc2)c1	x	x	x	x	x	15.2%
Cc1cccc(Nc2ncnc3nc[nH]c23)c1	u	-0.4	-1.0%	5.0%[46.1 µM]	i	41.3%
NC(=O)COc1ccccc1C(=O)Nc1ccccc1	x	x	x	x	x	0.0%
O=C(c1cccs1)N1CCn2c1nc1ccccc12	0.0%	-2.0	-0.1%	1.6%	-11.1%	2.82µM*
COc1cc2c(cc1NC(=O)Cc1ccc(C)cc1)oc1ccccc12	4.7%	-4.1	3.4%	-1.0%[46.1 µM]	-72.0%	7.94µM*
Cc1ccc(NC(=O)CCc2c(C)nn(-c3ccc(N4CCCCC4)nn3)c2C)cc1	1.9%	0.3	u	7.1%	-37.1%	3.98µM*
Cc1cccc(OCCn2c(=O)sc3ccccc32)c1	u	-1.9	7.7%	5.9%[46.1 µM]	-24.9%	3.55µM*
Clc1ccc(C(Cn2ccnc2)OCc2c(Cl)cccc2Cl)c(Cl)c1 (stereo not drawn)	u	-0.2	6.31µM*	-3.8%	-31.8%	-30.3%
